# Source: PubChem BioAssay (Tox21)
# Values joined by “and” are separate entries in the source; they are usually repeats but may differ in a detail not shown here. Identical values can stand only once. Results filed as inconclusive are left out. Entries that show only a call come without a potency. Active and inactive are the calls of the source. Calls follow the shape of the dose curve; as a rule, active = well fitted cell-killing curve with a large enough effect in the repeat runs; inconclusive = weak or mixed curves, or effect the other way; inactive = flat fitted curve, though single readings scatter.
# Assay: Human pregnane X receptor (PXR) small molecule agonists, qHTS cell viability counter screen (AID 1346977); also: nearly all actives have a fitted effect of over 50% in size
# Conditions: PXR-Luc HepG2 viability, CellTiter-Fluor, 24 h; series mostly up to 92.4 µM
# Excerpt: U.S. Tox21 Program National Center for Advancing Translational Sciences [NCATS] NIH Chemical Genomics Center [NCGC] U.S. Environmental Protection Agency [EPA] National Institutes of Environmental Health Sciences [NIEHS] National Toxicology Program [NTP] U.S. Food and Drug Administration [FDA] Tox21 Assay Overview: The human pregnane X receptor (hPXR) regulates the expression of several drug metabolizing enzymes and induction of these proteins is a major mechanism for developing drug resistance in cancer. One such key enzyme catalyzing the drug metabolism is cytochrome P450 3A4 (CYP3A4). Changes in CYP3A4 expression affect drug metabolism, thereby reducing the therapeutic efficacy and altering toxicological response to a drug and which finally causes adverse drug interaction. To screen Tox21 libraries for compounds that activate hPXR-mediated CYP3A4 gene expression, PXR-Luc HepG2 cells were used. Also cytotoxicity of the compounds was tested in parallel by measuring the cell viability using CellTiter-Fluor assay system in the same wells.
# Tox21 Assay Protocol Summary: PXR-Luc HepG2 cells were dispensed at 2,000 per well in 5uL of assay medium containing 5% charcoal-stripped FBS into white solid bottom 1536-well plates (Corning Life Sciences, Corning, NY) using a Multidrop Combi (Thermo Scientific, Waltham, MA) dispenser. The assay plates were incubated at 37 C and 5% CO2 for 5hr, and then 23nL of compounds dissolved in DMSO and positive control were transferred using a Pintool station (Wako, San Diego, CA). The assay plates were incubated at 37C and 5% CO2 for 24hr. For cytotoxicity read, after 23hr incubation at 37C, 1uL CellTiter-Fluor reagent (Promega Corporation, Madison, WI) was added to each well of the assay plates using Flying Reagent Dispenser (FRD, Aurora Discovery, San Diego, CA). After 1hr incubation at 37C and 5% CO2, the fluorescence signal was quantified using a ViewLux plate reader (PerkinElmer, Shelton, CT).
# Potency is read from the fitted curve at half-maximal effect.
row,Structure (SMILES),Potency
1,O=[N+]([O-])c1cc(Cl)c(Cl)cc1Cl,inactive
2,C=CC(=O)OCC,inactive
3,CCCN(CCC)c1c([N+](=O)[O-])cc(C(C)C)cc1[N+](=O)[O-],inactive
4,CCCCCl,inactive
5,CN1CC[C@]23c4c5ccc(O)c4O[C@H]2[C@@H](O)CC[C@H]3[C@H]1C5,inactive
6,CCCC1CCCCN1 (stereo not given),inactive
7,CC(C)CCCCCCCOC(=O)c1ccccc1C(=O)OCCCCCCCC(C)C,inactive
8,O=C(O)C(F)(F)C(F)(F)C(F)(F)C(F)(F)C(F)(F)F,inactive
9,NCCc1cc(O)c(O)cc1O,inactive
10,CCCCCCCCCCCC[N+](C)(C)CCOc1ccccc1,61.1 µM (active)
11,CCCCC(CC)CO[N+](=O)[O-] (stereo not given),inactive
12,O=C(CCl)CCl,inactive
13,OCCCl,inactive
14,CC(C)[C@@H](C(=O)O[C@@H](C#N)c1cccc(Oc2ccccc2)c1)c1ccc(Cl)cc1,inactive
15,COP(=O)(OC)OC(Br)C(Cl)(Cl)Br (stereo not given),inactive
16,O=C1CC[C@@]2(O)[C@H]3Cc4ccc(O)c5c4[C@@]2(CCN3CC2CC2)[C@H]1O5,inactive
17,CCC[N+](CCC)(CCC)CCC,inactive
18,CC1(C)[C@H](C(=O)O[C@H](C#N)c2cccc(Oc3ccccc3)c2)[C@@H]1C=C(Br)Br,inactive
19,Cc1ccc(N)c(C)c1,inactive
20,C=CCSSCC=C,inactive

row,Structure (SMILES),Potency
1,C[C@H](N)[C@H](O)c1ccc(O)c(O)c1,inactive
2,c1ccc2sc(SNC3CCCCC3)nc2c1,inactive
3,Cc1nnc(-c2ccccc2)c(=O)n1N,inactive
4,CCOP(=S)(S)OCC,inactive
5,CN(C1CCCCC1)C1CCCCC1,inactive
6,CCCC[P+](CC)(CCCC)CCCC (tested in a mixture with another compound),inactive
7,N#CC(C#N)=Cc1ccc(O)c(O)c1,inactive
8,FC(F)OC(F)(F)C(F)Cl (stereo not given),inactive
9,O=C(Cc1ccccc1)c1ccccc1,inactive
10,O=[N+]([O-])/C=C/c1ccccc1,24.7 µM (active) and 19.3 µM (active)
11,O=C(O)c1cc(Cl)ccc1Cl,inactive
12,CCOC(=O)NC(O)C(Cl)(Cl)Cl (stereo not given),inactive
13,CCSCc1ccccc1OC(=O)NC,inactive
14,CCCN(CCC)C(=O)Cc1c(-c2ccc(Cl)cc2)nc2ccc(Cl)cn12,inactive
15,CCCCCCCCCCCCN(C)C,inactive
16,O=C(O)C(F)(F)C(F)(F)C(F)(F)C(F)(F)C(F)(F)C(F)(F)C(F)(F)C(F)(F)F,inactive
17,C[N+]1(CCC(C(N)=O)(c2ccccc2)c2ccccc2)CCCCC1,inactive
18,CCOP(=S)(OCC)SCSc1cc(Cl)ccc1Cl,inactive
19,CC(Cc1ccccc1)NCc1ccccc1Cl (stereo not given),inactive
20,CC(C)(C#N)C(C)(C)C#N,inactive
